Source: PubChem (Broad Institute)
Most compounds without a hit are left out; they make up all but 2.9% or so of the library.
N-glyco inh: increase of ERlucT glycosylation luciferase signal, primary screen, N-linked glycosylation inhibitor project, D54 ERlucT cells, luminescence, set 2; D54 ERlucT glycosylation luciferase reporter, 24 h; percent of 100 nM tunicamycin response; 360,000 compounds, 0.23% hits; reporter increase, % at 12.5 µM;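 active = mean luciferase reporter signal, scaled so untreated is 0 and the glycosylation-blocking control 100, at or above a set limit in every replicate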;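 note: luciferase carries N-glycosylation sites so blocking glycosylation raises the light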
Wnt act: Wnt/beta-catenin pathway activators, primary screen, cell-based, plate reader, single point | AID 743398, 2014 | 300,000 compounds, 1.2% hits | Wnt/beta-catenin reporter cell assay, activator | activation, % at 9.35 µM; in the data active = activation above about 30%, passing the limit was not always enough
NSD2 inh: NSD2 histone methyltransferase inhibitors, primary screen, biochemical, AlphaScreen, single concentration, set 2; Histone-lysine N-methyltransferase NSD2 (Homo sapiens), O96028; NSD2 peptide methylation, 120 min; inhibition, % at 12.5 µM; 310,000 compounds, 0.54% hits; in the data active = inhibition above about 50%
Target sequence (O96028 whole entry, looked up): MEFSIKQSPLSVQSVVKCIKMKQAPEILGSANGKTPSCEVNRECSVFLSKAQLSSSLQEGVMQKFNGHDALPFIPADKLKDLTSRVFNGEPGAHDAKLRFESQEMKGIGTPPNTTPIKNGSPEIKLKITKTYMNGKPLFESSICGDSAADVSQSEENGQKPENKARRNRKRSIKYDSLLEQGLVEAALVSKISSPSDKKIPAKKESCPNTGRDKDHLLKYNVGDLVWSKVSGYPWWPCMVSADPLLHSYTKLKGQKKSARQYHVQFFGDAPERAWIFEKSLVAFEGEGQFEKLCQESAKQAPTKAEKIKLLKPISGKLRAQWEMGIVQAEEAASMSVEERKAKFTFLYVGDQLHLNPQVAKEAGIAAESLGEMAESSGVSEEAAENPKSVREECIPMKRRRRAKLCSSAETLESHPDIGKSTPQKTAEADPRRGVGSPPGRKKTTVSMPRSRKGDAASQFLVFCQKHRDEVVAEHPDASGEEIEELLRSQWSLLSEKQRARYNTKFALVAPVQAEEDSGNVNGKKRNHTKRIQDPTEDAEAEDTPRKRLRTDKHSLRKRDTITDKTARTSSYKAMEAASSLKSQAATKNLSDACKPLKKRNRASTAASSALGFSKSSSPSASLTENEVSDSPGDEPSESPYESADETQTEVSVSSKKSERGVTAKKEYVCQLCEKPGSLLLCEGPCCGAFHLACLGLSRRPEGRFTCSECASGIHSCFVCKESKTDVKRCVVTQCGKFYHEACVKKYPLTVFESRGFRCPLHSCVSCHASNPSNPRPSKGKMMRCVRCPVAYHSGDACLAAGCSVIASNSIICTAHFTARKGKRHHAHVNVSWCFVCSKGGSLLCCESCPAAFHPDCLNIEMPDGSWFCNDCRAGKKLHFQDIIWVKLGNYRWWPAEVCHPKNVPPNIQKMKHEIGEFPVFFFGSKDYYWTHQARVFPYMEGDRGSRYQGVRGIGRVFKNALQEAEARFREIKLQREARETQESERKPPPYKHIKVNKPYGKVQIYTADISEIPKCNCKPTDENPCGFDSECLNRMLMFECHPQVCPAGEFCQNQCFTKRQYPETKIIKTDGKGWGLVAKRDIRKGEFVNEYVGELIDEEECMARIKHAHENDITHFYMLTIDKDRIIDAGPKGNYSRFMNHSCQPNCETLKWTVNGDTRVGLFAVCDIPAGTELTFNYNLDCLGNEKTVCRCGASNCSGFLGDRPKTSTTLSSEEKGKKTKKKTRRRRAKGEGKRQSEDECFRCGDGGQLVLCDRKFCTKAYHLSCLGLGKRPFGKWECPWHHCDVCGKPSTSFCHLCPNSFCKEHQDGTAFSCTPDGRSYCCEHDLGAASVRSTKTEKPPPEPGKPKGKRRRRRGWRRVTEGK
MITF act: activators of MITF-driven TRPM1 promoter reporter, primary screen, cell-based, SK-MEL-5, luciferase, single point | SK-MEL-5 TRPM1-promoter luciferase, 24 h; % of positive control, neutral wells = 0 | activation, % at 12.5 µM | 300,000 compounds, 0.75% hits;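 active = mean activation of at least 80% with every replicate also reaching 80%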
TRPM1 prom inh: inhibitors of MITF-dependent TRPM1 promoter reporter, primary screen, cell-based, SK-MEL-5, single point, luciferase | 330,000 compounds, 0.83% hits | inhibition, % at 12.5 µM | SK-MEL-5 TRPM1 promoter luciferase, 24 h;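 active = mean inhibition across replicates of 60% or more, whatever share of single replicates reaches that level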
PfHsp90 set2: growth inhibition of PfHsp90-expressing yeast, primary screen, antimalarial PfHsp90 inhibitor project, S. cerevisiae, BacTiter-Glo luminescence, single point, set 2; BacTiter-Glo ATP, 48 h; yeast lacking PDR1 and PDR3 efflux regulators; inhibition, % at 9.4 µM; 310,000 compounds, 0.32% hits; AID 504621, 2011;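 active = every replicate shows inhibition above about 80%, whatever the replicate mean, limit read from the data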
Each line names hits and unclear results; the compound was inactive in the other large screens.

Cc1ccc(N=N/C(=C\O)C(=O)c2ccc(Cl)cc2)cc1	PfHsp90 set2 107
Nc1ccc2c(c1)C(=O)c1ccccc1-2	Wnt act 32 (no result: NSD2 inh, MITF act)
Cn1cncc1C#Cc1c(C=O)[nH]c2ccccc12	TRPM1 prom inh 62 (no result: NSD2 inh)
Cc1cccnc1Nc1nc(-c2ccc(F)cc2)cs1	none (no result: MITF act)
C=C1C(=O)C23C(O)C1CCC2C12CCCC(C)(COC(C)=O)C1C(O)C3(O)OC2 (stereo not given)	TRPM1 prom inh 97
CC[C@@H](C)[C@H](NC(=O)OC(C)(C)C)c1nnc(S(=O)(=O)Cc2cc(C)ccc2C)o1	PfHsp90 set2 105.6 (no result: Wnt act)
COc1ccc(Cn2cc(CN3CCc4onc(-c5ccc(Br)cc5)c4C3=O)nn2)cc1	Wnt act 32 (no result: N-glyco inh, NSD2 inh, MITF act, TRPM1 prom inh, PfHsp90 set2)
O=C(NCc1ccco1)c1ccc(CS(=O)(=O)c2ccc(Cl)cc2)o1	none (no result: N-glyco inh, Wnt act, MITF act, TRPM1 prom inh, PfHsp90 set2)
COc1ccccc1-c1c(C#N)c(N)nc2c1CCc1ccccc1-2	N-glyco inh 32 (no result: Wnt act)
Cc1ccc2c(COC(=O)c3ccccc3Br)cc(=O)oc2c1	MITF act 118
COc1ccc2cc3cc(C(=O)NCCN4CCN(c5ccccc5F)CC4)oc3nc2c1	none
Cc1ccc2c(CN(C)Cc3ccccc3)cc(=O)oc2c1	none (no result: NSD2 inh, MITF act, TRPM1 prom inh, PfHsp90 set2)
CN(C)c1ccc(C=Cc2ccnc3ccccc23)cc1N	Wnt act 39 (no result: MITF act, TRPM1 prom inh, PfHsp90 set2)
Nn1c(COc2ccccc2F)nnc1SCC(=O)NCC1CCCO1 (stereo not given)	none (no result: MITF act, TRPM1 prom inh, PfHsp90 set2)
COc1ccc(C2=Nn3c(nnc3-c3ccccc3Cl)SC2)cc1OCC1CC1	none (no result: NSD2 inh)
CCOc1ccc(-c2nnc3n2N=C(c2ccc(OC)cc2)CS3)cc1	none (no result: Wnt act, MITF act)
CC1CCCCN1C(=S)NCCc1ccccc1 (stereo not given)	Wnt act 37 (no result: MITF act)
CC(C)(C)C(=O)Nc1ccc(C(=O)OC2CCCCC2)cc1	MITF act 105 (no result: Wnt act)
COc1ccccc1NC(=O)c1ccc(NS(=O)(=O)c2ccc(F)c(F)c2F)cc1	none (no result: Wnt act)
O=C(NC(=S)Nc1ccccc1OC(F)F)c1ccc2c(c1)OCO2	none
CC(C)(C)c1csc(NC(=O)c2ccc3nccnc3c2)n1	MITF act 114 (no result: Wnt act)
Cc1ccc2c(c1)c1c3n2CCN(C(=O)CN2CCN(C)CC2)C3CCC1 (stereo not given)	none
COc1ccc(NC(=O)NS(=O)(=O)c2ccc(C)cc2)cc1OC	Wnt act 31.8
OC(CNCCc1ccccc1)COc1ccc(OCC(O)CNCCc2ccccc2)cc1 (stereo not given)	TRPM1 prom inh 84 (no result: MITF act)
CCOC(=O)c1c(C=O)c2ccccc2n1CC	none
Cc1cccc(NC(=O)c2onc3c2CCCC3)c1C	MITF act 86.5 (no result: Wnt act)
CCOC(=O)c1ccc(N2C(=O)CC(N(C)CCc3ccc(OC)c(OC)c3)C2=O)cc1 (stereo not given)	PfHsp90 set2 112 (no result: Wnt act)
CCOc1cc(-c2c(C#N)c(N)nc3c2CCc2ccccc2-3)ccc1O	N-glyco inh 46
O=C(Nc1cccc2nsnc12)c1cccs1	none
CC(=O)OCC1=C[C@@H]2OC(=O)C3=CO[C@@H](O[C@@H]4O[C@H](CO)[C@@H](O)[C@H](O)[C@H]4O)[C@H]1[C@@H]32	none (no result: NSD2 inh, PfHsp90 set2)
Cc1csc(C(C)N(C)C(=O)CCc2nnc(CCc3ccccc3)o2)n1 (stereo not given)	none
CCc1ccc(-c2nc(CSCC(=O)N3CCN(c4ccccn4)CC3)c(C)o2)cc1	TRPM1 prom inh 64 (no result: Wnt act, MITF act)
CC(=O)c1ccc(NC(=O)c2ccc3snnc3c2)cc1	MITF act 85
O=C(c1ccc2oc(CCc3ccccc3)nc2c1)N1CCC(O)CC1	MITF act 92
CS(=O)(=O)c1ccc(S(=O)CC(=O)OCc2ccccc2)c([N+](=O)[O-])c1 (stereo not given)	TRPM1 prom inh 83
COc1ccc2oc(C(=O)CCC(=O)O)c(N)c2c1	none (no result: NSD2 inh)
CCC[C@H]1[C@@H](NC(=O)C2CCC2)CC[C@@]23CCCN2C(=O)CCC[C@@H]13	none (no result: N-glyco inh, Wnt act, MITF act, TRPM1 prom inh, PfHsp90 set2)
CCCCCCCCN1C(=O)[C@@H](CC(=O)N2CCSCC2)C[C@@]2(C(=O)OC)C1=C[C@H](C1CCCC1)O[C@@H]2C	none (no result: N-glyco inh, MITF act, TRPM1 prom inh, PfHsp90 set2)
